Reference: PubChem BioAssay AID2549 (National Center for Advancing Translational Sciences (NCATS), 2010)
Where “and” joins values, the source holds several entries; their conditions need not be identical. Equal entries are not always repeated. Out of some 240,000 compounds screened, about 1,300 (0.54%) were called active. About 1% were inconclusive and are not listed. Calls follow the shape of the dose curve; as a rule, active = well fitted inhibition curve with a large enough effect; inconclusive = small, poorly fitted or top-dose-only effect; inactive = flat fitted curve, though single readings scatter. The list comes from a sample in which actives are over-represented; it also holds similar structures and randomly drawn compounds. The source holds several records for some structures; these can differ, active in one and inactive in another.

These compounds were tested against ATP-dependent DNA helicase Q1 (Homo sapiens) (UniProt P46063) (assay: qHTS Assay for Inhibitors of RecQ-Like Dna Helicase 1 (RECQ1)). Settings: RECQ1 DNA unwinding, red fluorescence kinetic read; series mostly up to 57.3 µM; activity, negative = inhibition: at the top concentration.
Text: Survival of cells and the faithful propagation of the genome depend on elaborate mechanisms of detecting and repairing DNA damage. Treatment of advanced cancer relies on radiation therapy or chemotherapy, which kill cancer cells by causing extensive DNA damage. It is often found, that cancer cells develop resistance to therapy through enhanced activity of DNA repair functions; this has led to an increased interest in developing drugs that interfere with DNA repair, which could sensitize cancer cells to conventional therapy.
This validation qHTS assay pertains to human RECQ1, which is important in resolving abnormal DNA structures formed during replication or homologous recombination. Shutting down the expression of RECQ1 leads to chromosomal instability and higher radiation sensitivity in cultured cells.
The validation assay was a fluorescence quenching based kinetic qHTS for RECQ1 Helicase DNA unwinding. The activity was measured as ATP-dependent separation of a 20-bp DNA duplex extended by 30-nt single-stranded tails (forked duplex). The forked DNA substrate was tagged with rhodamine fluorophore (carboxytetramethyl rhodamine, TAMRA) and BHQ-2 (Black Hole Quencher 2) dark quencher. Strand separation results in an increase in the fluorescence of TAMRA (excitation 525 nm, emission 598 nm). This substrate construct operates in a red-shifted region where very few compound library members have been noted to fluoresce (PubChem AIDs 593 and 594). An additional feature of the assay is the inclusion of 2.5 ug/ml poly (dIdC), to reduce interference by compounds such as DNA intercalators, a major source of false inhibitors.
Opher Gileadi, Structural Genomics Consortium, University of Oxford
Screening Center PI: Austin, C.P.
Screening Center: NIH Chemical Genomics Center [NCGC]
Three uL of reaction buffer (25 mM Tris-HCl (pH 8.0), 5 mM NaCl, 2 mM MgCl2, 1mM DTT, 0.01% Tween- 20, and 2.5 ug/ml poly(dI-dC), including enzyme (50 nM RECQ1T1), were dispensed into a 1536-well Greiner black assay plate via solenoid-valve based nanoliter dispensers. Compounds (23 nl each in columns 5-48) and control (23 nl each in column 2 as dose-response) were transferred via a Kalypsys pintool equipped with a 1536-pin array. The plates were incubated for 15 min at room temperature, and then 1 ul of substrates (200 nM DNA and 2 mM ATP, final concentrations) was added to start the reaction. The plate was transferred into a ViewLux high-throughput CCD imager where the reaction progress was measured in a discontinuous kinetic mode (two reads spaced 2 hours apart, with intermediate room temperature incubation of the covered assay plate) by using standard red-fluorescence optics (excitation filter 525 nm, emission filter 598 nm). Enzyme-free and vehicle (DMSO) controls were included for signal normalization.
Also: nearly all actives have a fitted effect of over 30% in size.
Potency is read from the fitted curve at half-maximal effect.

Chain of ATP-dependent DNA helicase Q1 (Homo sapiens) (P46063 whole entry, looked up): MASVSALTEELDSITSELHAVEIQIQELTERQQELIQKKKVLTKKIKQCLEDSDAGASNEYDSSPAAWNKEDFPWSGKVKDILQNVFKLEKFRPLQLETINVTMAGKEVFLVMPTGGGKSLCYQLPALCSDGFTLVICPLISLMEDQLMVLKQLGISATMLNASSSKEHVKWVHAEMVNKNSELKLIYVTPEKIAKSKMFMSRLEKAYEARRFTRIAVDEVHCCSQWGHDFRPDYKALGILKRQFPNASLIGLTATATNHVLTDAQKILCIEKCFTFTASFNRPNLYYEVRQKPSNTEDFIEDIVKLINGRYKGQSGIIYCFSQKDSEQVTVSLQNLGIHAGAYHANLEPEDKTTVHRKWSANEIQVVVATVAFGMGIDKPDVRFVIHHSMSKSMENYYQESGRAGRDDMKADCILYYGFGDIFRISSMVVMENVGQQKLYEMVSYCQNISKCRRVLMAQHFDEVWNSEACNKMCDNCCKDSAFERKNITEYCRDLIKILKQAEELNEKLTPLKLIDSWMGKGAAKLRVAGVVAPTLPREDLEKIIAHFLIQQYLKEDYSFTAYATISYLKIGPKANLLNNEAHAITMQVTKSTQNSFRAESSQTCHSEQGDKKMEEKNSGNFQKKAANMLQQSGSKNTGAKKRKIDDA

SMILES | activity, negative = inhibition | Potency | outcome
CCOC(=O)C1=NOC(Cn2cc(C(C)=O)c(=O)[nH]c2=O)C1 (centres undefined) | -3.54% (inactive) |  | 
O=C(NNC(=O)c1cc2c(s1)CCCC2)c1ccccc1 | 1.32% (inactive) |  | 
O=C1OCCN1C(=O)[C@H]1[C@H](c2ccc(F)cc2)C(c2ccccc2)=NN1c1ccc(Br)cc1 | -15.4% (inactive) |  | 
CC[C@H](C)[C@H](NC(=O)[C@H](Cc1ccc(O)cc1)NC(=O)[C@@H](NC(=O)[C@H](CCCN=C(N)N)NC(=O)[C@@H](N)CC(=O)O)C(C)C)C(=O)N[C@@H](Cc1cnc[nH]1)C(=O)N1CCC[C@H]1C(=O)N[C@@H](Cc1ccccc1)C(=O)O |  |  | inactive
Cc1cccc(N=C2NC(=O)/C(=C/c3cn(C)c4ccccc34)S2)c1 | -12.2% (inactive) |  | 
CCCOc1ccc(NC(=O)CC2C(=O)N(C)C(=S)N2Cc2ccc3c(c2)OCO3)cc1 (centres undefined) | -17.1% (inactive) |  | 
COc1ccc(-c2ccc(OC)c(C3C4C=CCC(C)C4C(=O)N3Cc3ccccc3)c2)cc1C (centres undefined) | -11% (inactive) |  | 
NC(N)=N/N=C/c1ccc(Cl)c([N+](=O)[O-])c1 | -12.1% (inactive) |  | 
Fc1ccc(Cl)cc1-c1nc(Nc2ccncc2)c2nccnc2n1 | 7.16% (inactive) |  | 
Cc1ccc(SCC(CC(C)C)N2CCN(CCc3ccccc3)CCC2=O)cc1 (centres undefined) |  |  | inactive
CCOC(=O)C1=C(C)N=C2c3ccccc3C(=O)C2C1c1ccc(Br)cc1 (centres undefined) | -6.22% (inactive) |  | 
Cc1c(Cl)cccc1NC(=O)CC1SC(=NCC2CCCO2)NC1=O (centres undefined) | -5.65% (inactive) |  | 
CN(C)c1ccc(-n2cccc2/C=C2/SC(=Nc3ccc(F)cc3)NC2=O)cc1 | -1.05% (inactive) |  | 
CC[C@H](C)[C@H](NC(=O)[C@@H](N)CCC(=O)O)C(=O)N[C@@H](CC(C)C)C(=O)N[C@@H](CC(=O)O)C(=O)N[C@H](C(=O)N1CCC[C@H]1C(=O)N[C@@H](CO)C(=O)N[C@H](C(=O)O)[C@@H](C)O)C(C)C |  |  | inactive
O=[N+]([O-])c1ccc(C=Nc2ccc(Cl)cc2Cl)s1 |  | 25.1 µM (active) | 
Clc1ccccc1CSc1nnc(-c2ccco2)c(-c2ccco2)n1 |  | 35.5 µM (active) | 
CC(=O)OCC1OC(C#Cc2ccccc2Cl)C=CC1OC(C)=O (centres undefined) |  |  | inactive [at 11.5 µM]
CC(=O)Nc1ccc(Nc2c3ccccc3nc3ccccc23)cc1 |  | 14.1 µM (active) | 
CCCCOC(=O)c1ccc(NC(c2ccc(C)cc2)P(=O)(OC)OC)cc1 (centres undefined) |  | 17.8 µM (active) | 
O=C1C(c2[nH]c3ccccc3c2O)=Nc2ccccc21 |  | inactive and 35.5 µM (active) | 
O=C1CN(Cc2ccccc2)S(=O)(=O)c2ccccc21 | -2.98% (inactive) |  | 
CCOC(=O)C(CC)/C(C)=N\NC(=O)c1cccc(C)c1 (centres undefined) |  | inactive | 
CC(C)C(=O)Nc1c(O)c2ccccc2[nH]c1=O | -12.4% (inactive) |  | 
Cc1nc2ccc(C(=O)N3CCN(c4ccccc4)CC3)cc2s1 | 0.371% (inactive) |  | 
CCN=C1SC(CC(=O)Nc2ccc(C)cc2)C(=O)N1CC (centres undefined) | -10.1% (inactive) |  | 

SMILES | activity, negative = inhibition | Potency | outcome
COc1ccc(NC(=O)CSc2nc(NS(=O)(=O)c3ccc(C)cc3)cc(=O)[nH]2)cc1 |  | 35.5 µM (active) | 
O=C(NCC1CC1)C1(C(F)(F)F)C/C(=C\CCO)CCCO1 (centres undefined) | -0.775% (inactive) |  | 
CCCC(=O)Nc1c(O)c2ccccc2[nH]c1=O | -7.38% (inactive) |  | 
O=C1OCCN1C(=O)[C@H]1[C@H](c2ccc(Cl)cc2)C(c2cccc(Cl)c2)=NN1c1ccc(Br)cc1 |  | 25.1 µM (active) | 
NC(=O)C1=C[C@@H](c2csc3ccccc23)C[C@@H](OCc2ccc(CO)cc2)O1 | -0.57% (inactive) |  | 
NC(=O)COC(=O)/C=C/c1ccc2ccccc2n1 |  |  | inactive
COc1cc(OC)c2c(c1C(CCN1CCCCC1)c1ccc(N(C)C)cc1)OC(=O)CC2c1ccc(N(C)C)cc1 (centres undefined) | -1.54% (inactive) |  | 
O=[N+]([O-])c1ccccc1S(=O)(=O)Nc1cccc2cccnc12 |  |  | inactive
CCc1nnc(NC(=O)c2sc3nc(C)cc(COC)c3c2N)s1 |  |  | inactive
CC(C)=CCC[C@]1(C)[C@@H](CC=C(C)C)C[C@@]2(CC=C(C)C)C(=O)[C@]1(C(=O)C(C)C)C(=O)C(CC=C(C)C)=C2O | -0.0015% (inactive) |  | 
Cc1cc(/C=N/NC(=O)c2cccnc2)c(C)n1CC(C)C |  |  | inactive
Cc1nnnn1/C(=C\c1ccccc1)C(=O)OCC(=O)N1CC2(C)CC1CC(C)(C)C2 (centres undefined) |  |  | inactive
CN1[C@H]2CC(OC(=O)[C@@H](CO)c3ccccc3)C[C@H]1[C@H]1O[C@H]12 (some centres undefined) | -5.26% [at 25.9 µM] (inactive) |  | 
COc1ccc(Cl)cc1C(=O)NNC(=S)NC(=O)/C=C/c1ccco1 |  | 31.6 µM (active) | 
CCOC(=O)Cn1c(=O)sc2cccc(Cl)c21 |  |  | inactive
O=C(Nc1cc(C(=O)Nc2ccc(S(=O)(=O)O)cc2)cc(C(=O)Nc2ccc(S(=O)(=O)O)cc2)c1)Nc1cc(C(=O)Nc2ccc(S(=O)(=O)O)cc2)cc(C(=O)Nc2ccc(S(=O)(=O)O)cc2)c1 | 9.47% (inactive) |  | 
CC(C)C(NS(=O)(=O)c1ccc(-c2ccc(Br)cc2)cc1)C(=O)O (centres undefined) | 10.7% (inactive) |  | 
COc1ccc(CNC(=O)C(Cc2ccccc2)n2cccc2)cc1 (centres undefined) | -2.84% (inactive) |  | 
Oc1ccc(N=Cc2sc3ccccc3c2Cl)cc1 |  | 8.91 µM (active) | 
CC(C)=CCN1CCC2(CCc3ccccc32)CC1 | -1.26% (inactive) |  | 
COc1ccc(Cl)cc1NC(=O)Cn1nc(-c2ccc(C)cc2)n(C)c1=S | -2.73% (inactive) |  | 
Cc1ccccc1NC(=O)CN1C(=O)N/C(=C\c2cccn2-c2cccc(C(=O)O)c2)C1=O |  | 14.1 µM (active) | 
O=C1OCCN1C(=O)[C@H]1[C@H](c2ccccc2)C(c2ccc(F)cc2)=NN1c1ccccc1 | -6.31% [at 81.1 µM] (inactive) |  | 
O=[N+]([O-])c1ccc(N2CCSCC2)cc1O | -5.86% (inactive) |  | 
